# Results taken from PubChem BioAssay (NCATS).
# Several values for one entry are separate records, joined by “and”; a condition that tells them apart may be missing. Identical values can stand only once. Inconclusive results are not listed. A call without a number means that no potency is given here. Some compounds were tested as several samples or in several runs, with calls that do not always agree. A number with no mark means an inactive call. Activity calls are given as the source filed them. Calls come from the whole dose curve; as a rule, active = well fitted curve in the direction sought with a large enough effect; inconclusive = small, poorly fitted or top-dose-only effect, or another doubt; inactive = no such curve, though single readings can be large; an effect the other way counts as inactive or inconclusive.
# Tests used:
# [1] = target: Cytochrome P450 3A7 (Homo sapiens) (UniProt P24462); assay: Cytochrome P450 family 3 subfamily A member 7 (CYP3A7) small molecule antagonists: luciferase biochemical qHTS assay (AID 1963596); note: nearly all actives have a fitted effect of over 40% in size; note: potency is the fitted concentration of half-maximal effect
# Sequence of Cytochrome P450 3A7 (Homo sapiens) (P24462 whole entry, looked up): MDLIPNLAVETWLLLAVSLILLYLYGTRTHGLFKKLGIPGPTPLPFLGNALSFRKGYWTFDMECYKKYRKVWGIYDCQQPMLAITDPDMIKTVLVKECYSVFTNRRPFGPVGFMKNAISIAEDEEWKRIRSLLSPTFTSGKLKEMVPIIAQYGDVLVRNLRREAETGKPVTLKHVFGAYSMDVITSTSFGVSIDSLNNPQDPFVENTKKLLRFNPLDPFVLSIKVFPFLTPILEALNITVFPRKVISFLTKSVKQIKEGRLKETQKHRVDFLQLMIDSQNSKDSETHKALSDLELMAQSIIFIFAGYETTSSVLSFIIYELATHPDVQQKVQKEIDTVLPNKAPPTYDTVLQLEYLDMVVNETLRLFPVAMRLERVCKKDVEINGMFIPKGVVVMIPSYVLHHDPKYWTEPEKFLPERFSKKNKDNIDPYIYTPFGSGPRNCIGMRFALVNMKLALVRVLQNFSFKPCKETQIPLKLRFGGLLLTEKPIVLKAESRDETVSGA
# Summary of the method: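 Biochemical CYP3A7 activity measured with P450-Glo system: luciferin formed from proluciferin substrate in NADPH-driven reaction (1 h, room temperature) after 10 min compound preincubation. Signal in relative luminescence units.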
# [2] = Viability qHTS for spleen associated tyrosine kinase inhibitor (SYKi) naive MV4-11 cells (AID 1963823); note: nearly all actives have a fitted effect of over 40% in size; note: potency is the fitted concentration of half-maximal effect
# Summary of the method: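 qHTS, SYK inhibitor-naive MV4-11; 500 cells/well; 72 hr compound exposure, 37 C; CellTiter-Glo added, 10 min RT; luminescence read.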
# [3] = Viability qHTS for spleen associated tyrosine kinase inhibitor (SYKi) drug resistant MV4-11 cells (AID 1963824); note: nearly all actives have a fitted effect of over 35% in size; note: potency is the fitted concentration of half-maximal effect
# Summary of the method: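 CellTiter-Glo luminescence, read 10 min after reagent addition, reports viability after a 72 hr compound exposure. Cells are an MV4-11 line made resistant to SYK inhibition, seeded at 500 per well onto compound-containing plates.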
# [4] = Cellular viability qHTS for adrenocortical cancer (ACC) cell line SW-13 (AID 1963989); details: SW-13 ACC cells viability, CellTiter-Glo, 48 h; activity (max response): stronger effect = lower value;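 note: cells grown in serum-free medium with ITS supplement; nearly all actives have a fitted effect of over 65% in size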
# Summary of the method: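 IC50 and maximal-response values come from four-parameter logistic fits of titration data. SW-13 cells in serum-free medium received compounds (up to 46 uM final) for 48 h before CellTiter-Glo luminescence.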
# [5] = Cellular viability qHTS for adrenocortical cancer (ACC) cell line NCI-H295R (AID 1963990); note: nearly all actives have a fitted effect of over 60% in size
# Summary of the method: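 Adrenocortical carcinoma cells, suspended at 300 000 cells/mL in serum-free DMEM plus ITS, rested overnight before pin transfer of compound. After two days' incubation, ATP-dependent luminescence was recorded and curve-fitted.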
compound,measurement,setting,value
CCOc1cc(C(=O)Nc2ccc(-c3nc4ncccc4o3)cc2C)cc(OCC)c1OCC,Potency,[1],inactive
CC1(C#N)CCN(c2c(C(=O)N3CCN(S(C)(=O)=O)CC3)cnc3cc(F)c(F)cc23)CC1,Potency,[1],14.1 µM (active)
Cc1cccc(NC(=O)Cn2c(=O)n(Cc3ccc(C(=O)NCc4ccc5c(c4)OCO5)cc3)c(=O)c3ccccc32)c1,Potency,[1],inactive
C[C@@H]([C@@H](O)c1ccc(O)cc1)N1CCC(O)(c2ccccc2)CC1,Potency,[1],inactive
same,Potency,[2],inactive
CC(NC(=O)CCc1nc2ccccc2c(=O)[nH]1)c1ccccc1 (configuration not stated),Potency,[1],inactive
C=CCNc1nc(NCC=C)nc(N2CCN(C(c3ccc(F)cc3)c3ccc(F)cc3)CC2)n1,Potency,[1],inactive
COc1ccccc1Nc1nc(-c2ccccc2F)nc2ccccc12,Potency,[1],inactive
CC(NC(=O)C(=O)Nc1c2c(nn1-c1ccccc1)CSC2)c1ccccc1 (configuration not stated),Potency,[1],inactive
COC(=O)C(CC1CCCC1)c1ccc(S(C)(=O)=O)cc1 (configuration not stated),Potency,[1],inactive
same,Potency,[2],inactive
Cc1cccc(C#Cc2cc(F)cc(C#N)c2)n1,Potency,[1],inactive
same,Potency,[2],inactive
O=C(OCCO)c1ccccc1O,Potency,[1],inactive
c1ccc(-c2csc(N3CCOCC3)n2)cc1,Potency,[1],inactive
same,Potency,[2],inactive
COc1ccc(NC(=O)Cn2ccn(-c3ccc(C)c(C)c3)c(=O)c2=O)cc1Cl,Potency,[1],inactive
O=C(NCC1CCN(Cc2cccc(Cl)c2)CC1)[C@@H]1CCCN(c2ncnc3c2nc2n3CCCC2)C1,Potency,[1],inactive
same,Potency,[2],2.31 µM (active)
c1ccc(-n2cnnn2)cc1,Potency,[1],inactive
O=C(OCc1ccccc1)c1cccnc1,Potency,[1],inactive
CN1CCC(Nc2nc(Nc3ccc(Oc4ccccc4)cc3)c3c(=O)[nH]cc(Br)c3n2)CC1,Potency,[1],6.74 µM (active)
same,Potency,[2],inactive
CCOC(=O)c1ccc(NC(=O)CN2CCCCC2)cc1,Potency,[1],inactive
same,Potency,[2],inactive
Cc1ccc(C)c(NC(=O)Cn2cc(C(=O)c3ccco3)c3ccccc32)c1,Potency,[1],inactive
COc1ccc(-n2c(SCC#N)nc3sc4c(c3c2=O)CCCC4)cc1,Potency,[1],inactive
same,Potency,[2],inactive
COc1ccc(C#Cc2ccc(C(=O)N3CCC[C@@H](O)C3)c(F)c2)cc1,Potency,[1],inactive
CN[C@@H]1[C@@H](O)[C@@H](O[C@@H]2[C@@H](O)[C@H](O[C@H]3O[C@H]([C@@H](C)NC)CC[C@H]3N)[C@@H](N)C[C@H]2N)OC[C@]1(C)O,Potency,[1],inactive
O=c1c(-c2ccccc2)c1-c1ccccc1,Potency,[1],inactive
same,Potency,[2],23.7 µM (active)
COc1ccc(C(=O)c2ccccc2)c(O)c1,Potency,[1],inactive
same,Potency,[2],inactive
COc1cc(F)c(C(C)C)cc1-c1ccc(C(F)(F)F)cc1CN1C(=O)OC(c2cc(C(F)(F)F)cc(C(F)(F)F)c2)C1C (configuration not stated),Potency,[1],inactive
Nc1nc(-n2cc(C(=O)O)c(=O)c3cc(F)c(N4CC(O)C4)c(Cl)c32)c(F)cc1F,Potency,[1],inactive
Cc1c(Nc2ncccc2C(=O)O)cccc1C(F)(F)F,Potency,[1],inactive
same,Potency,[2],inactive
CN(CCCOc1ccc(Cc2ccccc2)cc1)CCC(=O)O,Potency,[1],inactive
same,Potency,[2],inactive
CCOC(C)OCC,Potency,[1],inactive
O=C1OC2(c3ccccc31)c1cc(Br)c(O)c(Br)c1Oc1c2cc(Br)c(O)c1Br,Potency,[1],19.5 µM (active)
same,Potency,[2],inactive
COc1cccc(OC)c1-c1ccc(C[C@H](NC(=O)c2c(Cl)cccc2Cl)C(=O)O)cc1,Potency,[1],inactive
same,Potency,[2],inactive
Cc1ccnn1-c1ccc(C(=O)N2CCN(S(=O)(=O)c3ccc(Cl)c(C(F)(F)F)c3)CC2)cc1,Potency,[1],inactive
same,Potency,[2],inactive
O=C(Cn1c2ccccc2c2nc3n(c(=O)c21)CCS3)N1CCCC1,Potency,[1],inactive
same,Potency,[2],inactive
O=C(O)Cc1ccc2oc(-c3ccc(NC(=O)/C=C/c4ccc(Br)cc4)c(F)c3)nc2c1,Potency,[1],inactive
same,Potency,[2],inactive
CCCCS(=O)(=O)NC(Cc1ccc(OCCCCC2CCNCC2)cc1)C(=O)O (configuration not stated),Potency,[1],inactive
same,Potency,[2],inactive
CC(C)c1cccc(O)c(=O)c1,Potency,[1],inactive
NC[C@H]1CCC[C@@H](CNC(=O)[C@@H](Cc2c[nH]c3ccccc23)NC(=O)N2CCC3(C=Cc4ccccc43)CC2)C1,Potency,[1],inactive
CN1CC2CN(c3ccc4oc5ccccc5c(=O)c4c3)CC2C1 (configuration not stated),Potency,[1],inactive
C[C@@H](Nc1cc(NS(=O)(=O)N2CCC2)nc(SCc2cccc(F)c2F)n1)[C@@H](O)CO,Potency,[1],inactive
same,Potency,[2],inactive
CC1(C)CC(NC(=O)C(=O)Nc2ccc(Cl)cc2)CC(C)(C)N1,Potency,[1],inactive
same,Potency,[2],inactive
Cc1cc(Nc2ncc3cc(-c4c(Cl)cccc4Cl)c(=O)n(C)c3n2)ccc1F,Potency,[1],inactive
same,Potency,[2],0.461 µM (active)
same,Potency,[3],0.517 µM (active)
Cn1cc(-c2cnc3ccc4ccc(CS(=O)(=O)NCc5ccccn5)cc4c(=O)c3c2)cn1,Potency,[1],inactive
same,Potency,[2],14.6 µM (active)
same,Potency,[3],11.6 µM (active)
C(#Cc1cccc(CN2CCOCC2)c1)CCN1CCCCC1,Potency,[1],inactive
same,Potency,[2],inactive
CC(C)C[C@@H](C(=O)N[C@@H](Cc1ccc(OCc2ccccc2)cc1)C(=O)NC(C)(C)C)N(C)Cc1ccc(C(C)(C)C)cc1,Potency,[1],inactive
same,Potency,[2],inactive
CCN(CC)CCCC(C)Nc1ccnc2cc(Cl)ccc12 (configuration not stated),Potency,[1],inactive
same,Potency,[2],8.2 µM (active)
same,viability (% of control),[2],72.7% [at 9.25 µM]
same,Potency,[3],10.3 µM (active)
same,activity (max response),[4],0.695% and -16.4%
same,Potency,[5],inactive
O=C(c1ccccn1)c1cnn2c(-c3ccncc3)ccnc12,Potency,[1],inactive
same,Potency,[2],inactive
same,Potency,[3],inactive
COCCCNCC1COc2ccccc2O1 (configuration not stated),Potency,[1],inactive
same,Potency,[2],inactive
same,Potency,[3],inactive
Cn1ncnc1COc1nn2c(-c3cc(F)ccc3F)nnc2cc1C(C)(C)C,Potency,[1],4.47 µM (active)
same,Potency,[2],inactive
same,Potency,[3],inactive
CCCCCCOC(=O)/N=C(\N)c1ccc(NCc2nc3cc(C(=O)N(CCC(=O)OCC)c4ccccn4)ccc3n2C)cc1,Potency,[1],inactive
same,Potency,[2],1.3 µM (active)
same,Potency,[3],0.82 µM (active)
CCn1c2ccccc2c2cc(Nc3ccnc(NCCCN4CCOCC4)n3)ccc21,Potency,[1],inactive
same,Potency,[2],2.31 µM (active)
same,Potency,[3],2.59 µM (active)
COc1cccc(OC)c1-c1nc(C(=O)N[C@@H](CC(C)C)C(=O)O)cn1-c1ccnc2cc(Cl)ccc12,Potency,[1],inactive
same,Potency,[2],inactive
CC(C)(C)OC(=O)N1CCC(OCc2nc(-c3ccncc3)no2)CC1,Potency,[1],inactive
same,Potency,[2],inactive
same,Potency,[3],inactive
NC(Cc1c[nH]c2ccccc12)C(=O)NC(CCC(=O)O)C(=O)O (configuration not stated),Potency,[1],inactive
same,Potency,[2],2.91 µM (active)
same,Potency,[3],inactive
O=C(c1ccc(Cl)c([N+](=O)[O-])c1)N1CCN(c2ccccc2F)CC1,Potency,[1],inactive
same,Potency,[2],23.1 µM (active)
same,Potency,[3],18.4 µM (active)
Cc1cc(CC(=O)O)n(C)c1C(=O)c1ccc(Cl)cc1,Potency,[1],inactive
same,Potency,[2],inactive
Cc1nc(C#Cc2ccnc(Cl)c2)c(C)n1-c1ccc(F)cc1,Potency,[1],inactive
same,Potency,[2],8.2 µM (active)
same,Potency,[3],8.2 µM (active)
O=C(NCC(O)CO)c1ccncc1Nc1ccc(I)cc1F (configuration not stated),Potency,[1],inactive
same,Potency,[2],0.366 µM (active)
same,Potency,[3],0.164 µM (active)
CCCc1cc2c(N3CCN(C4=NCC(C)(C)S4)CC3)ncnc2s1,Potency,[1],inactive
same,Potency,[2],8.2 µM (active)
same,Potency,[3],5.8 µM (active)
CNC(=O)c1cnn(-c2nc(N)c3ncn([C@@H]4O[C@H](CO)[C@@H](O)[C@H]4O)c3n2)c1,Potency,[1],inactive
same,Potency,[2],inactive
same,Potency,[3],inactive
O=C(c1ccc(F)cc1)C1CCN(CCn2c(=O)nc3n(c2=O)CCCC3)CC1,Potency,[1],inactive
same,Potency,[2],inactive
same,Potency,[3],inactive
CC(C)c1noc(C2CCN(c3ncnc(Nc4ccc(S(C)(=O)=O)cc4F)c3[N+](=O)[O-])CC2)n1,Potency,[1],inactive
same,Potency,[2],inactive
same,Potency,[3],inactive
O=S(=O)(Cc1ccccc1)Nc1ccc(-c2ccc3c(cnn3-c3ccc(F)cc3)c2)c(C(F)(F)F)c1,Potency,[1],12 µM (active)
same,Potency,[2],16.4 µM (active)
same,Potency,[3],20.6 µM (active)
O=C(NC1CCN(CC(F)(F)F)CC1)c1ccc(-c2cccc(F)c2)nc1,Potency,[1],inactive
same,Potency,[2],inactive
same,Potency,[3],inactive
CNS(=O)(=O)c1ccccc1Nc1nc(Nc2ccc(N3CCN(C)CC3)cc2OC)ncc1Br,Potency,[1],inactive
same,Potency,[2],0.0184 µM (active)
same,Potency,[3],0.0326 µM (active)
O=C1N(CC2CCCCN2)CCN1c1ccccc1 (configuration not stated),Potency,[1],inactive
same,Potency,[2],inactive
same,Potency,[3],inactive
CNC(=O)c1cc(Oc2ccc3nc(N[C@@H]4CCCC[C@H]4O)sc3c2)ccn1,Potency,[1],inactive
same,Potency,[2],13 µM (active)
same,Potency,[3],11.6 µM (active)
CC#CC(=O)Nc1ccc2ncnc(Nc3cccc(Br)c3)c2c1,Potency,[1],inactive
same,Potency,[2],1.46 µM (active)
same,Potency,[3],1.46 µM (active) and 580 nM (active)
N#Cc1cc(F)cc(-c2nc(-c3ccccn3)no2)c1,Potency,[1],inactive
same,Potency,[2],inactive
same,Potency,[3],inactive
Nc1nc(Cl)nc2c1ncn2[C@@H]1O[C@H](CO)[C@@H](O)[C@@H]1F,Potency,[1],inactive
same,Potency,[2],106 nM (active) and 263 nM (active)
same,Potency,[3],188 nM (active) and 332 nM (active)
CN[C@H](CNC(=O)N1CCC[C@@H]([C@@H](OCCNC(=O)OC)c2cccc(Cl)c2)C1)C[C@H]1CCCOC1,Potency,[1],inactive
same,Potency,[2],inactive
same,Potency,[3],inactive
COc1cc(C(=O)NC2CCN(C)CC2)ccc1Nc1ncc2c(n1)N(C1CCCC1)CC(F)(F)C(=O)N2C,Potency,[1],inactive
same,Potency,[2],0.0231 µM (active)
same,Potency,[3],0.0103 µM (active)
CN(C)C/C=C/C(=O)Nc1cccc(C(=O)Nc2ccc(Nc3nccc(-c4cccnc4)n3)cc2)c1,Potency,[1],inactive
same,Potency,[2],0.184 µM (active)
same,Potency,[3],0.461 µM (active)
Nc1ncnc2c1C(=O)N(c1ccc(C3CCC(CC(=O)O)CC3)cc1)CCO2 (configuration not stated),Potency,[1],inactive
same,Potency,[2],inactive
same,Potency,[3],inactive
CC(C)(C(=O)c1cccnc1)c1cccnc1,Potency,[1],inactive
same,Potency,[2],inactive
same,Potency,[3],inactive
Cc1onc(-c2ccccc2)c1C(=O)N[C@@H]1C(=O)N2[C@@H]1SC(C)(C)[C@@H]2C(=O)O,Potency,[1],inactive
same,Potency,[2],inactive
same,Potency,[3],inactive
CCNC(=O)C1CC(F)(c2ccc(CN3CCCC3)c(F)c2)C1 (configuration not stated),Potency,[1],inactive
same,Potency,[2],inactive
same,Potency,[3],inactive
C[C@@H]1C[C@H](C)CN(CCC(=O)Nc2ccc(Br)cc2)C1,Potency,[1],inactive
same,Potency,[2],inactive
O=C(Nc1nc2ccccc2n1CCc1ccccc1)c1ccccc1,Potency,[1],inactive
same,Potency,[2],inactive
same,Potency,[3],inactive
